Source: PubChem BioAssay (Tox21)
Inconclusive results are not listed. Entries that show only a call come without a potency. Calls of active or inactive are those of the source. Unless noted, the call rests on the fitted dose curve.

Tests used:
[1] = Nuclear factor erythroid 2-related factor 2/antioxidant responsive element (Nrf2/ARE) small molecule agonists: qHTS cell viability counter screen in human keratinocytes (AID 1919968; active means well fitted curve in the direction sought with a large enough effect in the repeat runs; an effect the other way counts as inactive or inconclusive; further: nearly all actives have a fitted effect of over 55% in size)
How it was run: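 Measured as CellTiter-Fluor fluorescence, this readout tracks cytotoxicity in the same wells as the ARE-luciferase screen. HaCaT reporter cells (1,500/well) received compounds after a 5 h pre-incubation and were exposed for 23 h.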

[2] = Nuclear factor erythroid 2-related factor 2/antioxidant responsive element (Nrf2/ARE) small molecule agonists: luciferase reporter gene qHTS assay in human keratinocytes (AID 1919969); further: nearly all actives have a fitted effect of over 35% in size; further: potency means the concentration at half of the fitted maximal effect
[3] = molecular target: Gonadotropin-releasing hormone receptor (Homo sapiens) (UniProt P30968); test: Human gonadotropin-releasing hormone receptor (GnRHR) small molecule agonists, calcium flux assay in GnRHR-HEK293 cells (AID 1920063); further: nearly all actives have a fitted effect of over 35% in size
Chain of Gonadotropin-releasing hormone receptor (Homo sapiens) (P30968 whole entry, looked up): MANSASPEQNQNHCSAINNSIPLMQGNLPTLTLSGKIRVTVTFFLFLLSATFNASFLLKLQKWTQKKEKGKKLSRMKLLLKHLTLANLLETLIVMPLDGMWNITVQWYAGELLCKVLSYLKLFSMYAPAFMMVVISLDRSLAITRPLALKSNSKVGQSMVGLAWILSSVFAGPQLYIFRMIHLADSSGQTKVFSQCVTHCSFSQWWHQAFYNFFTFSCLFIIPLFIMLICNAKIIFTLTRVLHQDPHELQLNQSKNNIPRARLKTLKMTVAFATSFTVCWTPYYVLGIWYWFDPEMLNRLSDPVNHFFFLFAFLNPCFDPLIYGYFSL
How it was run: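 Fluorescence kinetics (480 nm excitation, 540 nm emission; 3 min, 1 s steps) report calcium mobilisation in human GnRHR-HEK293 cells in agonist mode. Dye incubation: 1 h, 37 C.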

[4] = molecular target: KiSS-1 receptor (Homo sapiens) (UniProt Q969F8); test: Human kisspeptin (KISS1R) small molecule agonists, calcium flux assay in KISS1R-HEK293 cells (AID 1920064; active means well fitted curve in the direction sought with a large enough effect in the repeat runs; an effect the other way counts as inactive or inconclusive)
Chain of KiSS-1 receptor (Homo sapiens) (Q969F8 whole entry, looked up): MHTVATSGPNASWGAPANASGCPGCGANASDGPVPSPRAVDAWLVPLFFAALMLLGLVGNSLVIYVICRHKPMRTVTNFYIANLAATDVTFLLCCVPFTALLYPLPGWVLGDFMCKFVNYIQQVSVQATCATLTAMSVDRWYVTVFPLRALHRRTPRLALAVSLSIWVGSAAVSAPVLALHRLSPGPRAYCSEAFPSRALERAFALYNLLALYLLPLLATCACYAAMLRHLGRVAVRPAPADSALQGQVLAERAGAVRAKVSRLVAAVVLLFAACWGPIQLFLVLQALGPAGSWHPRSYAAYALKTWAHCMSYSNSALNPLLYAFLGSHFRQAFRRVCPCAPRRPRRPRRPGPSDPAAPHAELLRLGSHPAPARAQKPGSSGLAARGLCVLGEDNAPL
How it was run: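 Measures KISS1R agonism through calcium-sensitive dye fluorescence in stably transfected HEK293 cells, read for 3 min after pin-tool compound delivery; 15-point titrations in triplicate.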

[5] = G protein-coupled receptor (GPCR) small molecule agonists, calcium flux assay: HEK293 wild type cell line counter screen (AID 1920065)
How it was run: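 Readout: fluorescence at 480 nm excitation/540 nm emission, sampled at 1 s intervals for 3 min. Cells had been cultured 18 h, then dye-loaded 1 h at 37 C before compound or ATP addition.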

[6] = p53 small molecule agonists, cell-based qHTS assay with human liver microsomes (AID 1963577);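 further: p53 response element beta-lactamase reporter cells with liver microsomes plus NADPH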
How it was run: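 Cells carrying a p53-responsive bla reporter were rested 5 h (37 C, 5% CO2) before compound transfer. Human liver microsomes plus NADPH, 0.5 mg/mL final apiece, supplied metabolism during the 16 h 37 C exposure.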

[7] = p53 small molecule agonists, cell-based qHTS assay with human liver microsomes: qHTS cell viability counter screen (AID 1963579); further: nearly all actives have a fitted effect of over 45% in size
How it was run: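 Seed p53RE-bla cells at 4,000 per well; incubate 5 h at 37 C; add compound, human liver microsomes and NADPH; incubate 16 h at 37 C; add CellTiter-Glo; after 30 min at room temperature, read luminescence.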

[8] = p53 small molecule agonists, cell-based qHTS assay with rat liver microsomes: qHTS cell viability counter screen (AID 1963580); further: nearly all actives have a fitted effect of over 45% in size
How it was run: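 p53RE-bla HCT-116 cells (4,000/well) rested 5 h at 37 C, then given Tox21 compounds in DMSO with rat liver microsomes (0.5 mg/mL final) plus NADPH (0.5 mg/mL final) for 16 h at 37 C. Viability read by CellTiter-Glo luminescence after 30 min at room temperature.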

[9] = p53 small molecule agonists, cell-based qHTS assay: qHTS cell viability counter screen (AID 1963581); further: nearly all actives have a fitted effect of over 45% in size
How it was run: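 In the same plates used for the p53 bla reporter, HCT-116 cells given compounds for 16 h at 37 C received CellTiter-Glo; luminescence was recorded 30 min later at room temperature.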

[10] = p53 small molecule agonists, cell-based qHTS assay (AID 1963582; active means well fitted activation curve with a large enough effect in the signal ratio in the repeat runs, not every such curve was filed as active; the % refers to the signal ratio)
How it was run: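 Compounds are pin-transferred in DMSO onto p53RE-bla cells and incubated 16 h at 37 C. The B/G FRET beta-lactamase substrate is then applied for 2 h at RT and fluorescence recorded.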

[11] = molecular target: 5-hydroxytryptamine receptor 2A (Homo sapiens) (UniProt P28223); test: 5-hydroxytryptamine receptor 2A (HTR2A) small molecule antagonists, cell-based qHTS assay (AID 1963586); further: nearly all actives have a fitted effect of over 45% in size
Chain of 5-hydroxytryptamine receptor 2A (Homo sapiens) (P28223 whole entry, looked up): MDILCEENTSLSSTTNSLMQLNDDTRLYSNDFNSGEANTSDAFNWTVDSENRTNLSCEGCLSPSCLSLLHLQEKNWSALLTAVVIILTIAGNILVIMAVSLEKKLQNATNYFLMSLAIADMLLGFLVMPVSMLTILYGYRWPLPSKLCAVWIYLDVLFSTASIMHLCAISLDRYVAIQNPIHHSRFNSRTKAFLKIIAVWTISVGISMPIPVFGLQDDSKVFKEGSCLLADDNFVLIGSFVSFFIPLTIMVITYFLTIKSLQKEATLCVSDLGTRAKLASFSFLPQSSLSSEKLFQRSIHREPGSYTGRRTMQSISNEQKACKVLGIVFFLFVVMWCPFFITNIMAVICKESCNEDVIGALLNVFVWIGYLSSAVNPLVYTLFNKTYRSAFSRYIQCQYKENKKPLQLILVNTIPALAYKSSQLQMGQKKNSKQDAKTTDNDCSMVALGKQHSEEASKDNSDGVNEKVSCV
How it was run: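 Antagonist-mode intracellular calcium assay: DOI (4 nM) added after 5 min compound pre-incubation at room temperature to dye-loaded HTR2A-CHO cells. Fluorescence followed for 3 min, sampled every second.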

[12] = molecular target: 5-hydroxytryptamine receptor 2A (Homo sapiens) (UniProt P28223); test: 5-hydroxytryptamine receptor 2A (HTR2A) small molecule agonists, cell-based qHTS assay (AID 1963587); further: nearly all actives have a fitted effect of over 30% in size
How it was run: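 HTR2A-CHO cells, plated 18 h at 37 C/5% CO2, dye-loaded 1 h at 37 C; compounds in DMSO added by pin tool (agonist mode). Intracellular calcium flux read as kinetic fluorescence on FDSS over 2 min at 1 s intervals.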

[13] = molecular target: Muscarinic acetylcholine receptor M1 (Homo sapiens) (UniProt P11229); test: Cholinergic receptor muscarinic 1 (CHRM1) small molecule antagonists, cell-based qHTS assay (AID 1963588); further: nearly all actives have a fitted effect of over 40% in size
Chain of Muscarinic acetylcholine receptor M1 (Homo sapiens) (P11229 whole entry, looked up): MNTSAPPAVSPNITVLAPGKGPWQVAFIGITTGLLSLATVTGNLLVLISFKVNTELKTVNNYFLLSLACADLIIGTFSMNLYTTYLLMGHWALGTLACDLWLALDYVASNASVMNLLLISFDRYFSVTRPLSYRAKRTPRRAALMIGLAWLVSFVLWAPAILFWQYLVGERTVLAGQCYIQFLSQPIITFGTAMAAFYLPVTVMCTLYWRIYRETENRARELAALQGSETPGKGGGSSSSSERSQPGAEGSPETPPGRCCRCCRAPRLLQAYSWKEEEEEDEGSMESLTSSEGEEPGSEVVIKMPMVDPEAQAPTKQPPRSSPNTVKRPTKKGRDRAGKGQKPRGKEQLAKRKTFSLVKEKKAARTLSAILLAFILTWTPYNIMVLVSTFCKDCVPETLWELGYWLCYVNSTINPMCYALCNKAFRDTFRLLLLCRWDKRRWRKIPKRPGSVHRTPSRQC
How it was run: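 CHRM1-CHO calcium-flux assay, antagonist mode. Cells were seeded 18 h, dye-loaded 1 h at 37 C and given compound for 5 min at RT, then acetylcholine was added at 50nM. FDSS fluorescence was read 3 min; 15 concentrations, three runs.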

[14] = molecular target: Muscarinic acetylcholine receptor M1 (Homo sapiens) (UniProt P11229); test: Cholinergic receptor muscarinic 1 (CHRM1) small molecule agonists, cell-based qHTS assay (AID 1963589); further: nearly all actives have a fitted effect of over 35% in size
How it was run: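 Each compound was tested at 15 concentrations across three independent runs on dye-loaded CHO cells stably expressing human CHRM1, reading intracellular calcium fluorescence kinetically at 1 sec intervals.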

[15] = cAMP Responsive Elements (CRE) small molecule agonists, cell-based qHTS assay (AID 1963590)
How it was run: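 Cell line: CRE-bla HEK 293T; medium DMEM/10% dialyzed FBS/0.1 mM NEAA/1 mM pyruvate/25 mM HEPES; 3 h compound exposure; beta-lactamase FRET readout after 2 h substrate loading at RT.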

[16] = cAMP Responsive Elements (CRE) small molecule antagonists, cell-based qHTS assay (AID 1963591; active means well fitted inhibition curve with a large enough effect in the signal ratio in the repeat runs, not every such curve was filed as active; the % refers to the signal ratio)
How it was run: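 Inhibition of NKH477-driven (0.25 uM final) CRE-beta-lactamase signal in HEK293T cells, 3 h compound exposure at 37 °C, detected by FRET substrate fluorescence.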

[17] = molecular target: Beta-2 adrenergic receptor (Homo sapiens) (UniProt P07550); test: Adrenergic beta2 receptor (ADRB2) small molecule antagonists, cell-based qHTS assay (AID 1963592); further: series mostly up to about 92 µM; nearly all actives have a fitted effect of over 50% in size
Chain of Beta-2 adrenergic receptor (Homo sapiens) (P07550 whole entry, looked up): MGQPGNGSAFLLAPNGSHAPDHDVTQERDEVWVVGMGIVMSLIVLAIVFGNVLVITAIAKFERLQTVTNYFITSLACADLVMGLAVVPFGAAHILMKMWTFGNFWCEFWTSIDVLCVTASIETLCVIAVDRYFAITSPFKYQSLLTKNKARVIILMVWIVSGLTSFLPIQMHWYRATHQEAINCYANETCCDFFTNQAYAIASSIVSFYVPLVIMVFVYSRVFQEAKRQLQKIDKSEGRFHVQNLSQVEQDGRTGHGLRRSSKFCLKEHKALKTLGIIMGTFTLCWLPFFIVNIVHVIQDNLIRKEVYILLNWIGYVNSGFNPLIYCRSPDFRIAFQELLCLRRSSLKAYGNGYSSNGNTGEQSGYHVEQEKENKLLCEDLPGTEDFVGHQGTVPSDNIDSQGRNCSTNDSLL
How it was run: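 Cells (CHO, stable ADRB2 overexpression) incubated 18-20hr at 37C; compounds added from DMSO; agonist mix (1nM isoproterenol, 100uM IBMX, 25uM Ro-20-1724) added; 0.5hr RT; d2-cAMP and anti-cAMP-cryptate added; 1hr RT; 665/615 nm read.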

[18] = molecular target: D(2) dopamine receptor (Homo sapiens) (UniProt P14416); test: Dopamine D2 receptor (DRD2) small molecule agonists, cell-based qHTS assay (AID 1963594); further: nearly all actives have a fitted effect of over 35% in size
Chain of D(2) dopamine receptor (Homo sapiens) (P14416 whole entry, looked up): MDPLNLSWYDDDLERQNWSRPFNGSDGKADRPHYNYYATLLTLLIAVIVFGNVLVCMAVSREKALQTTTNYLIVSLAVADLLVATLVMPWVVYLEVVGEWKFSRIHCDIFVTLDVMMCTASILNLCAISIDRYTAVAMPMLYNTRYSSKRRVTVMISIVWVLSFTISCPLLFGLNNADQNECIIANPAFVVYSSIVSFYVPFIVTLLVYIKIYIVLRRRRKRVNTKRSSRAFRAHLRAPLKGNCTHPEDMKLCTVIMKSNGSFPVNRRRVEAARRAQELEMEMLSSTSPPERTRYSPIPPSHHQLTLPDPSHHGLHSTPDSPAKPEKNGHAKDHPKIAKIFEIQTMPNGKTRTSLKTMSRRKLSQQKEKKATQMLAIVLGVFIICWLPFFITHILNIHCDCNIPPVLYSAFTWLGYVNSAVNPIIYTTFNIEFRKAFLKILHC
How it was run: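 HEK293 cells stably expressing DRD2 were cultured 24 h at 37 C, then given Ro20-1724 (0.1 mM final) and compounds for 10 min at room temperature. NKH477 (200nM) was then added for 30 min. cAMP was read by HTRF.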

[19] = molecular target: D(2) dopamine receptor (Homo sapiens) (UniProt P14416); test: Dopamine D2 receptor (DRD2) small molecule antagonists, cell-based qHTS assay (AID 1963595; active means well fitted inhibition curve with a large enough effect in the signal ratio in the repeat runs, with a control signal flat; the % refers to the signal ratio)
How it was run: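 Cells were plated and grown for 24 h at 37 °C. Ro20-1724 (0.1 mM final) went in first, then compound for 10 min. NKH477 (200 nM) with quinpirole (12 nM) followed for 30 min at RT, then HTRF detection reagents for 1 h.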

Row | SMILES | Potency [1] | Potency [2] | Potency [3] | Potency [4] | Potency [5] | Potency [6] | Potency [7] | Potency [8] | Potency [9] | Potency [10] | Potency [11] | Potency [12] | Potency [13] | Potency [14] | Potency [15] | Potency [16] | Potency [17] | Potency [18] | Potency [19]
1 | CCCCCCCCCC(C)=O | inactive | inactive | inactive | inactive | inactive | inactive | inactive | inactive | inactive | inactive | inactive | inactive | inactive | inactive | inactive | inactive | inactive | inactive | inactive
2 | CCC(COC(=O)CCS)(COC(=O)CCS)COC(=O)CCS | inactive | inactive | inactive | inactive | inactive | inactive | inactive | inactive | inactive | inactive | inactive | inactive | inactive |  | inactive | inactive | inactive | inactive | inactive
3 | C=COCCOCCOCCOC=C | inactive | inactive | inactive | inactive | inactive | inactive | inactive | inactive | inactive | inactive | inactive | inactive | inactive | inactive | inactive | inactive | inactive | inactive | inactive
4 | CCC(OCCCOC)OC(C)=O (configuration not stated) | inactive | inactive | inactive | inactive | inactive | inactive | inactive | inactive | inactive | inactive | inactive | inactive | inactive | inactive | inactive | inactive | inactive | inactive | inactive
5 | Cc1ccc(S(=O)(=O)O)c(C)c1 | inactive | inactive | inactive | inactive | inactive | inactive | inactive | inactive | inactive | inactive | inactive | inactive | inactive | inactive |  | inactive | inactive | inactive | inactive
6 | NCC1(Cc2noc(=O)[nH]2)CCCCC1 | inactive | inactive | inactive | inactive | inactive | inactive | inactive | inactive | inactive | inactive | inactive | inactive | inactive | inactive |  |  | inactive | inactive | inactive
7 | NC(=O)c1ccccc1N | inactive | inactive | inactive | inactive | inactive | inactive | inactive | inactive | inactive | inactive | inactive | inactive | inactive | inactive |  | inactive | inactive | inactive | inactive
8 | CC(C)(C)C(=O)C(Oc1ccc(Cl)cc1)n1ccnc1 (configuration not stated) | inactive | inactive | inactive | inactive | inactive | inactive | inactive | inactive | inactive | inactive | inactive | inactive | inactive | inactive |  | inactive |  | inactive | inactive
9 | CC(C)(C)c1n[nH]c(=O)n(N)c1=O | inactive | inactive | inactive | inactive | inactive | inactive | inactive | inactive | inactive | inactive | inactive | inactive | inactive |  | inactive | inactive | inactive | inactive | inactive
10 | O=C1c2c(O)ccc(Nc3ccc(CCO)cc3)c2C(=O)c2c([N+](=O)[O-])ccc(O)c21 | inactive | 30.6 µM (active) | inactive | inactive | inactive | inactive | inactive | inactive | inactive | inactive | inactive |  | inactive | inactive |  |  |  |  | 
11 | OCC(CO)N[C@H]1C[C@](O)(CO)[C@@H](O)[C@H](O)[C@H]1O | inactive | inactive | inactive | inactive | inactive | inactive | inactive | inactive | inactive | inactive | inactive | inactive | inactive | inactive | inactive | inactive | inactive | inactive | inactive
12 | CCOC(=O)CN | inactive | inactive | inactive | inactive | inactive | inactive | inactive | inactive | inactive | inactive | inactive | inactive | inactive | inactive | inactive | inactive | inactive | inactive | inactive
13 | Cc1ccc(CO)cc1 | inactive | inactive | inactive | inactive | inactive | inactive | inactive | inactive | inactive | inactive | inactive | inactive | inactive | inactive | inactive | inactive | inactive | inactive | inactive
14 | O=Cc1ccc(Cl)c(Cl)c1 | inactive | inactive | inactive | inactive | inactive | inactive | inactive | inactive | inactive | inactive | inactive | inactive | inactive | inactive | inactive | inactive | inactive | inactive | inactive
